# Laboratory results as given in PubChem BioAssay (EPA / NIEHS).
# Records with an inconclusive call do not appear. Active and inactive are the calls of the source. Rule for the calls: active = hit-call score of the fitted dose curve at least 0.9, where 1 is the maximum; inconclusive = response in the unintended direction; inactive = score below 0.9.
# Columns and labels:
# [1] = biological target: Thyroid hormone receptor alpha (Rattus norvegicus) + Thyroid hormone receptor beta (Rattus norvegicus) (UniProt P18113+P63059); assay: TOX21_TR_LUC_GH3_Antagonist_Followup: Tox21 GH3 Thyroid Hormone Receptor Antagonism Luciferase Follow-Up Assay (AID 2283942)
# Method in brief: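 Luminescence read-out (ONE-Glo, 30 min at room temperature) in GH3 reporter cells challenged with 1.0 nM T3 final. Compounds ran at 92 uM to 5nM over 15 concentrations for 24 h; DMSO served as negative control and baseline.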
# THRB (gene 7068) = THRB (gene 7068) (UniProt P10828); assay: TOX21_TRB_COA_Antagonist_Followup_ratio: Tox21 Thyroid Hormone Receptor beta Antagonism through Coactivator Recruitment Follow-Up Assay, Ratio (AID 2283967)
# THRB (gene 7068), sequence (P10828 whole entry, looked up, the tested form may be a part): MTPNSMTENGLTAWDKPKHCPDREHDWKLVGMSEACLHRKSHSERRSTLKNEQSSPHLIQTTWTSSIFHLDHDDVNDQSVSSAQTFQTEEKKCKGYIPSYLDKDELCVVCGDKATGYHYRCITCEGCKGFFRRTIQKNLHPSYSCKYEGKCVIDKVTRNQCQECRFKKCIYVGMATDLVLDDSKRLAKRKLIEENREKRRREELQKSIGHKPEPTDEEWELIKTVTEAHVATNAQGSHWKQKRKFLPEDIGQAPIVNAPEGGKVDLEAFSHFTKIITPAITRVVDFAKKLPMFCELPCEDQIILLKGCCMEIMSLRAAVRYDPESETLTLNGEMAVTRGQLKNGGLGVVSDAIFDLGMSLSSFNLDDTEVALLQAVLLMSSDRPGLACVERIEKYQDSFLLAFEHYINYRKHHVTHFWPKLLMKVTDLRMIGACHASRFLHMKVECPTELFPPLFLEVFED
# Method in brief: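 GST-TRb LBD 5.0 nM + 0.10% BSA, compound added; fluorescein-SRC-2 peptide 200 nM, Tb-anti-GST Ab 2 nM. TR-FRET, ex 340 / em 520:495 ratio. Norm: DMSO 0%, T3 100%.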
# [2] = TOX21_TR_RXR_BLA_Antagonist_Followup_viability: Viability Assessment in the Tox21 Thyroid Hormone Receptor beta Retinoid X Receptor alpha (RXRa) Antagonism Beta-lactamase (BLA) Follow-Up Assay (AID 2283979)
# Method in brief: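 RXRa-bla HEK293T cells (2,500/well, phenol red-free DMEM, 2% charcoal-stripped FBS) were attached 5 h, then exposed to compounds at 11 concentrations in triplicate for 16 h at 37C. Viability measured by CellTiter-Glo ATP luminescence, bidirectional fitting versus DMSO.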
# PGR (gene 5241) = PGR (gene 5241) (UniProt P06401); assay: TOX21_PR_BLA_Followup_Antagonist_ratio: Tox21 HEK293 Progesterone Receptor (PR) Antagonism Beta-lactamase Follow-Up Assay, Ratio (AID 2283934);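 note: PR-UAS-bla HEK293T cells stimulated with 1 nM R5020 agonist for 16 hr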
# PGR (gene 5241), sequence (P06401 whole entry, looked up): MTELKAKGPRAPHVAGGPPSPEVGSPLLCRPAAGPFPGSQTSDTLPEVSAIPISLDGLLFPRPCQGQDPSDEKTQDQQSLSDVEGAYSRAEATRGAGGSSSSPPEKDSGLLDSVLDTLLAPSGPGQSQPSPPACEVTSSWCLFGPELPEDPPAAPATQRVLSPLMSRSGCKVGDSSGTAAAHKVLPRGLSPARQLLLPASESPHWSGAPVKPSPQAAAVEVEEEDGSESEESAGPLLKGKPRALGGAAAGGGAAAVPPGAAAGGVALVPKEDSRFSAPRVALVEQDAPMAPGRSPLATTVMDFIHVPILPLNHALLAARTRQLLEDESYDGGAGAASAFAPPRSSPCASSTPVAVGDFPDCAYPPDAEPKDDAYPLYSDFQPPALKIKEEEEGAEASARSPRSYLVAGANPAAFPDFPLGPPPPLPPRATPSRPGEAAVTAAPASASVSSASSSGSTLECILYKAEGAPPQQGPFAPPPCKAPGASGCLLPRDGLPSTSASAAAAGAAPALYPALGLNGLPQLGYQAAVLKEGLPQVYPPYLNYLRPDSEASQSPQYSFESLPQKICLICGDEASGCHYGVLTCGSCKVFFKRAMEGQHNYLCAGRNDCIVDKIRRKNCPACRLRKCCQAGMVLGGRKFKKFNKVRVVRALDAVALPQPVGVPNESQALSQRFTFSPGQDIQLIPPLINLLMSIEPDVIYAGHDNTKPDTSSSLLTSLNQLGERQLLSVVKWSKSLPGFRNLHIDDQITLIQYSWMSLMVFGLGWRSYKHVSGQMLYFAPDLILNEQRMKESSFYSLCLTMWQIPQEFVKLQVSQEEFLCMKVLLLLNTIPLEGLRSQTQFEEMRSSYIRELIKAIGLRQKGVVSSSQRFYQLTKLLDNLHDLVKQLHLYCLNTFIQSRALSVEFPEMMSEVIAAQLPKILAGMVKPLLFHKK
# Method in brief: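 Readout is the blue/green (ch2/ch1) substrate cleavage ratio after 2 hours at room temperature, following 16 hr co-treatment of PR-bla HEK293T cells with compound and 1nM promegestone. Multiplexed CellTiter-Glo viability flags cytotoxicity; DMSO baseline.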
# [3] = TOX21_PR_BLA_Followup_Agonist_viability: Viability Assessment in the Tox21 HEK293 Progesterone Receptor (PR) Agonism Beta-lactamase Follow-Up Assay (AID 2283935);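 note: signal loss means lower viability so actives are cytotoxic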
# Method in brief: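 Run multiplexed with the beta-lactamase FRET read, this endpoint measures ATP by CellTiter-Glo luminescence (30 min, room temperature). PR-UAS-bla HEK293T cells received compound 6 hr after plating and were then incubated 16 hr at 37C in 2% stripped serum.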
# [4] = TOX21_PR_BLA_Followup_Antagonist_viability: Viability Assessment in the Tox21 HEK293 Progesterone Receptor (PR) Antagonism Beta-lactamase Follow-Up Assay (AID 2283936);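 note: cells exposed to compound with R5020 agonist for 16 h; hits lower the luminescence signal meaning cytotoxicity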
# Method in brief: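 PR-UAS-bla HEK293T cells in medium with 2% charcoal-stripped FBS were treated with compounds plus R5020 for 16 hr at 37C. After the beta-lactamase read, CellTiter-Glo was added to the same wells and luminescence read after 30 min at room temperature.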
# [5] = TOX21_PR_LUC_Followup_Antagonist_viability: Viability Assessment in the Tox21 HEK293 Progesterone Receptor (PR) Antagonism Luciferase Follow-Up Assay (AID 2283940)
# Method in brief: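 Viability counter-readout: cellular ATP measured by luciferase luminescence after 16 h compound exposure at 37C of HEK293-PR-A-luc cells, which had been cultured in charcoal-stripped serum and seeded 5 h beforehand.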
# [6] = TOX21_PR_LUC_Followup_Agonist_viability: Viability Assessment in the Tox21 HEK293 Progesterone Receptor (PR) Agonism Luciferase Follow-Up Assay (AID 2283941);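 note: loss of signal means cytotoxicity so actives lower viability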
# Method in brief: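 Cytotoxicity counter-readout in the PR-A luciferase reporter line HEK293, with 16 h compound exposure at 37C after cells were cultured in charcoal-stripped serum. Cellular ATP quantified by CellTiter-Glo luminescence.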
# THRA (gene 7067) = THRA (gene 7067) (UniProt P10827); assay: TOX21_TRA_COA_Antagonist_Followup_ratio: Tox21 Thyroid Hormone Receptor alpha Antagonism through Coactivator Recruitment Follow-Up Assay, Ratio (AID 2283953)
# THRA (gene 7067), sequence (P10827 whole entry, looked up, the tested form may be a part): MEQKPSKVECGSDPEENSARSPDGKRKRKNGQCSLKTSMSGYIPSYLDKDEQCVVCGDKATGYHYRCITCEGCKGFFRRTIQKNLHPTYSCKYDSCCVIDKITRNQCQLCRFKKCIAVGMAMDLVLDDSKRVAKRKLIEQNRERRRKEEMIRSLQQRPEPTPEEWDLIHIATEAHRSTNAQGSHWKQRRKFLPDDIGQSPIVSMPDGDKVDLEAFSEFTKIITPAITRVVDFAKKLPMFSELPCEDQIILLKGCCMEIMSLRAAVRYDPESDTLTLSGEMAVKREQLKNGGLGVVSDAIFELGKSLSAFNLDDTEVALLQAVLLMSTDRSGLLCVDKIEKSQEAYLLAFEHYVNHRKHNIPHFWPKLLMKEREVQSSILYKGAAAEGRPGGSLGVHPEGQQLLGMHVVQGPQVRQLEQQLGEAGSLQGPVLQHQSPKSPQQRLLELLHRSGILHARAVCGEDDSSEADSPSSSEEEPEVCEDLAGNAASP
# Method in brief: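 GST-TRα LBD 2.5 nM, BSA 0.10%, + cpd; then FITC-SRC-2 peptide 200 nM + Tb-anti-GST Ab 2 nM. TR-FRET ratio 520/495 nm. Norm: DMSO = 0%, T3 = 100%.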
# [7] = TOX21_TRB_BLA_Antagonist_Followup_viability: Viability Assessment in the Tox21 Thyroid Hormone Receptor beta Antagonism Beta-lactamase (BLA) Follow-Up Assay (AID 2283961)
# Method in brief: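 Viability read as CellTiter-Glo ATP luminescence (loss of signal = cytotoxicity) in the same plates as the TRβ-bla readout. TRβ-LBD/GAL4 UAS-bla HEK293T cells were exposed to compounds, 11 concentrations in triplicate, for 18 h at 37C/5% CO2.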
Compound,outcome [1],outcome (THRB (gene 7068)),outcome [2],outcome (PGR (gene 5241)),outcome [3],outcome [4],outcome [5],outcome [6],AC50 (PGR (gene 5241)),outcome (THRA (gene 7067)),outcome [7]
Cc1nc2ccc(CN(C)c3ccc(C(=O)N[C@@H](CCC(=O)O)C(=O)O)s3)cc2c(=O)[nH]1,inactive,inactive,inactive,–,–,–,–,–,–,–,–
CC(=O)OCC(=O)[C@@]1(O)CC[C@H]2[C@@H]3CCC4=CC(=O)CC[C@]4(C)[C@H]3C(=O)C[C@@]21C,–,–,–,inactive,inactive,inactive,inactive,inactive,–,–,–
CC(=O)O[C@H]1CC[C@@]2(C)C(=CC[C@@H]3[C@@H]2CC[C@]2(C)C(C(C)=O)=CC[C@@H]32)C1,–,–,–,–,inactive,inactive,inactive,inactive,10 µM (active),–,–
C/C=C1/C(=O)C[C@H]2[C@@H]3CCC4=CC(=O)CC[C@]4(C)[C@H]3CC[C@]12C,inactive,inactive,inactive,inactive,inactive,inactive,inactive,inactive,–,inactive,inactive
